In PubChem BioAssay (NCATS):
Where “and” joins values, the source holds several entries; their conditions need not be identical. Identical values can stand only once. A number with no mark means an inactive call. Results filed as inconclusive are left out. Where a call stands in place of a potency, no number is given. Calls of active or inactive are those of the source. Unless noted, calls come from the whole dose curve; as a rule, active = well fitted curve in the direction sought with a large enough effect; inconclusive = small, poorly fitted or top-dose-only effect, or another doubt; inactive = no such curve, though single readings can be large; an effect the other way counts as inactive or inconclusive. Residues, ends and D or L forms follow the SMILES beside them. *: point of attachment. Cbz = O=C(OCc1ccccc1)*

Legend:
[1] = Quantitative high throughput screen for delayed death inhibitors of the malarial parasite plastid, 96 hour incubation (AID 488745); details: Plasmodium falciparum growth; series mostly up to 28.7 µM; note: nearly all actives have a fitted effect of over 70% in size; note: potency is the fitted concentration of half-maximal effect
Procedure, shortened: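 Decreased firefly luciferase luminescence indicates inhibited growth of reporter-integrated P. falciparum after two generations (96 h, 37 C, 5% CO2). Infected erythrocytes at 0.1% parasitemia, 2% hematocrit, in Albumax-supplemented RPMI 1640.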

[2] = Quantitative high throughput screen for delayed death inhibitors of the malarial parasite plastid, 48 hour incubation (AID 488752); details: Plasmodium falciparum growth; series mostly up to 28.7 µM; note: nearly all actives have a fitted effect of over 65% in size; note: potency is the fitted concentration of half-maximal effect
Procedure, shortened: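 One-generation (48 h) growth assay: a decrease in luciferase signal from an integrated reporter in P. falciparum-infected red cells (0.1% parasitemia, 2% hematocrit) after compound exposure at 37 C indicates parasite inhibition.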

[3] = target: Thioredoxin reductase 1, cytoplasmic (Rattus norvegicus) (UniProt O89049); experiment: qHTS Assay for Substrates of Mammalian Selenoprotein Thioredoxin Reductase 1 (TrxR1) (AID 488772); details: purified TrxR1, NADPH consumption substrate assay; series mostly up to 57.1 µM;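 note: a drop in NADPH fluorescence below the no-compound background marks a TrxR1 substrate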
Procedure, shortened: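 In this dual-purpose format, potential substrates are identified from the first fluorescence read after selenite addition, not from the 8-minute delta. Rat enzyme is preincubated with NADPH and then with compound at ~22 deg C.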

[4] = target: Flap endonuclease 1 (Homo sapiens) (UniProt P39748); experiment: qHTS Validation Assay for the Inhibitors of Human Flap endonuclease 1 (FEN1) (AID 488816); details: FEN1 nuclease activity, fluorogenic DNA substrate; series mostly up to 57.1 µM
Procedure, shortened: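 Enzyme reagent 10 nM; cpds pinned; 15 min RT preinc.; substrate 50 nM final; reads t=0 and 15 min; no-enzyme buffer wells as neg. control; normalized data, 4-parameter Hill fit.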

[5] = target: M-phase phosphoprotein 8 (Homo sapiens) (UniProt Q99549); experiment: qHTS Validation Assay for Inhibitors for MPP8 Chromodomain Interactions with Methylated Histone Tails (AID 488949); details: AlphaScreen MPP8 binding to H3K9me3 peptide; series mostly up to 57.1 µM;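 note: 50 nM MPP8 with 50 nM peptide preformed then compounds added for 30 min; AlphaScreen signal from MPP8 chromodomain bound to biotinylated H3K9me3 peptide; top concentration of the series differs between compounds; nearly all actives have a fitted effect of over 55% in size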
Procedure, shortened: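 50 nM MPP8 + 50 nM b-H3K9me3 peptide, PBS pH 7.4/0.01% Tween-20, 30 min RT; + cpd 30 min RT; + AlphaScreen donor/Ni-chelate acceptor beads 10 ug/mL final, 30 min dark; luminescence read.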

[6] = target: Chromobox protein homolog 1 (Homo sapiens) (UniProt P83916); experiment: qHTS Validation Assay for Inhibitors of HP1-beta Chromodomain Interactions with Methylated Histone Tails (AID 488953); details: HP1-beta chromodomain / methylated histone peptide binding assay; series mostly up to 114 µM;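 note: loss of AlphaScreen luminescence from HP1-beta binding biotinylated H3K9me3 peptide; nearly all actives have a fitted effect of over 50% in size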
Procedure, shortened: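 AlphaScreen proximity signal from streptavidin donor and nickel chelate acceptor beads (final 10 ug/mL) after 30 min dark incubation. Compounds had 30 min at room temperature with preformed complex of 50 nM HP1-beta and 50 nM b-H3(1-18)K9me3 in PBS pH 7.4 with 0.01% Tween-20.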

[7] = target: Methanococcus maripaludis chaperonin (MmCpn) (UniProt Q6LX38); experiment: High-Throughput Screening for Modulators of Cytosolic Chaperonin Activity: MmCpn Primary Screen (AID 488978); details: Purified MmCpn ATPase activity, ADP HTRF detection, 10 min; series mostly up to 76.9 µM;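 note: 50 nM MmCpn enzyme hydrolysing 30 µM ATP at 37 °C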
Procedure, shortened: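 Steps: chaperonin 50 nM final; add compound, 5 min RT; start with ATP, 30 uM final; hold 10 min at 37C; add ADP Transcreener HTRF reagent, 5 min; read ex 320, em 590 and 665 nm.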

[8] = target: Transient receptor potential cation channel subfamily V member 1 (Homo sapiens) (UniProt Q8NER1); experiment: HTS Assay for Compounds that Act as Enhancers of the Vanilloid Receptor 1 (AID 488979); details: TRPV1-expressing cells, enhancer of channel activity, stimulated with capsaicin at EC20; series mostly up to 41.7 µM
Procedure, shortened: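 TRPV1 cells loaded with Fluo-8 calcium dye; compound added and Ca2+ signal (ex 480/em 520 nm) followed 3 min, then capsaicin at EC20 added and read 2 more min to detect enhancement.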

[9] = target: Thyrotropin receptor (Homo sapiens) (UniProt P16473); experiment: qHTS Assay for Antagonists of the Thyroid Stimulating Hormone Receptor (AID 488980); details: TSHR-expressing cells, cAMP antagonist read-out; series mostly up to 57.5 µM
Procedure, shortened: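 Readout is cAMP by HTRF competition between cellular cAMP and cAMP-d2 for a cryptate-labelled antibody. Antagonism was assessed in TSHR-transfected HEK293 cells stimulated with 4 nM TSH (EC80, final) in the presence of RO 20-1724.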

[10] = target: D(1A) dopamine receptor (Homo sapiens) (UniProt P21728); experiment: HTS Assay for Allosteric Agonists of the Human D1 Dopamine Receptor: Primary Screen for Potentiators (AID 488982); details: HEK293 T-REx D1 inducible cells, calcium flux, kinetic fluorescence; series mostly up to 8.37 µM; note: potency is the fitted concentration of half-maximal effect
Procedure, shortened: (§1)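 Tetracycline-induced HEK293 Trex D1 cells with forced coupling to calcium, loaded with no-wash calcium dye; kinetic fluorescence read 180 s after compound addition for agonism, then a further 180 s after an EC20 dopamine challenge for potentiation.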

[11] = target: D(1A) dopamine receptor (Homo sapiens) (UniProt P21728); experiment: HTS Assay for Allosteric Agonists of the Human D1 Dopamine Receptor: Primary Screen for Antagonists (AID 488983); details: D1 receptor cell assay, antagonist mode, qHTS titration; series mostly up to 41.8 µM;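 note: calcium flux response to an EC80 dopamine challenge measured with no-wash dye; nearly all actives have a fitted effect of over 65% in size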
Procedure, shortened: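 Calcium-flux read-out in inducible HEK293 T-REx cells expressing D1, dye-loaded 30–90 min at room temperature. Kinetic reads: 180 s after compound (agonist phase), then 180 s after an EC80 dopamine challenge.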

[12] = Validation screen for small molecules that induce genotoxicity in human embryonic kidney (HEK293T) cells expressing luciferase-tagged ELG1 (AID 493106); details: luminescence; series mostly up to 46.1 µM
Procedure, shortened: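 ELG1-luciferase reporter readout (ONE-Glo, 30 min, room temperature) after 16 hr compound treatment at 37 °C of HEK293T cells at 2,000 per well. Rising luminescence flags genotoxic stress.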

[13] = target: ATPase family AAA domain-containing protein 5 (Homo sapiens) (UniProt Q96QE3); experiment: Validation screen for small molecules that inhibit ELG1-dependent DNA repair in human embryonic kidney (HEK293T) cells expressing luciferase-tagged ELG1 (AID 493107); details: HEK293T ELG1-luciferase level, luminescence, 5-fluorouridine co-treatment, 16 h; series mostly up to 46.1 µM;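 note: inhibitors lower the ELG1-luciferase luminescence signal; nearly all actives have a fitted effect of over 70% in size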
Procedure, shortened: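 Luciferase read-out, ONE-Glo, 30 min at room temperature, follows 16 h co-exposure at 37 C of compound and the DNA-damaging agent 5-fluorouridine. Cells: HEK293T with ELG1-luciferase fusion, 2,000 per well, DMSO as vehicle.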

[14] = target: Thyrotropin-releasing hormone receptor (Homo sapiens) (UniProt P34981); experiment: qHTS for Small Molecule Agonists and Allosteric Enhancers of Human TRH Receptor: Validation Screen for Agonists (AID 493127;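 active = calcium activation more than 3 SD above the typical response in the agonist read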;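 note: intracellular calcium rise by fluo-8 fluorescence before TRH EC20 addition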); details: TRH receptor agonist cell assay; at 2 µM; stronger effect = higher value
Procedure, shortened: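 Compound-evoked intracellular calcium release in fluo-8-loaded TRHR cells, read kinetically on FDSS (Ex 480/Em 530, 1 s/cycle) after 23 nL pintool transfer. Agonist phase preceded 10 nM TRH EC20 addition.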

[15] = target: ATP-dependent 6-phosphofructokinase (Trypanosoma brucei brucei) (UniProt O15648); experiment: qHTS Validation Assay to Find Inhibitors of T. brucei phosphofructokinase (AID 485368); details: T. brucei PFK enzyme assay, qHTS 7-point titration; series mostly up to 57.5 µM
Procedure, shortened: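 Luminescent ADP detection measures PFK turnover of fructose-6-phosphate (0.5 mM) with ATP (0.1 mM) at pH 8.0. Reaction runs 45 min at room temperature with 1.25 nM enzyme; inhibitors tested as titrations up to 57 uM.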

[16] = target: Thioredoxin reductase 1, cytoplasmic (Rattus norvegicus) (UniProt O89049); experiment: qHTS Assay for Inhibitors of Mammalian Selenoprotein Thioredoxin Reductase 1 (TrxR1) (AID 488773); details: purified TrxR1 enzyme activity; Potency: inhibition; series mostly up to 57.1 µM;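 note: drop in NADPH fluorescence over an 8 min run after selenite addition; nearly all actives have a fitted effect of over 40% in size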
Procedure, shortened: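 Inhibition is scored from the loss of NADPH fluorescence between first and last reads of an 8-min kinetic run. Selenite (400 uM) was the substrate, added after 15 min compound preincubation at room temperature.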

[17] = target: D(1A) dopamine receptor (Homo sapiens) (UniProt P21728); experiment: HTS Assay for Allosteric Agonists of the Human D1 Dopamine Receptor: Primary Screen for Agonists (AID 488981); details: Inducible HEK293 T-REx D1 cells, calcium-flux fluorescence, 180 s kinetic; series mostly up to 41.8 µM
Procedure, shortened: as §1

[18] = target: ATP-dependent 6-phosphofructokinase (Trypanosoma brucei brucei) (UniProt O15648); experiment: qHTS Assay to Find Inhibitors of T. brucei phosphofructokinase: hit validation (AID 492961); details: T. brucei PFK, ADP-Glo luminescence; series mostly up to 51.4 µM
Procedure, shortened: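 Luminescence from ADP-Glo reports ADP generated as T. brucei PFK (1.25 nM) phosphorylates 0.5 mM fructose-6-phosphate using 0.1 mM ATP. Reactions ran 45 min at room temperature, pH 8.0.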

Chain of Chromobox protein homolog 1 (Homo sapiens) (P83916 whole entry, looked up): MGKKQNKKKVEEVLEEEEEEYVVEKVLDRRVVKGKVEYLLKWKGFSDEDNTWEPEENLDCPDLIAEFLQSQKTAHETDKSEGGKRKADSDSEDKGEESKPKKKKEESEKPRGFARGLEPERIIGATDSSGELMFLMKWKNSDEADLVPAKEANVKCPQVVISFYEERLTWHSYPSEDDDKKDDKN
Chain of ATP-dependent 6-phosphofructokinase (Trypanosoma brucei brucei) (O15648 whole entry, looked up): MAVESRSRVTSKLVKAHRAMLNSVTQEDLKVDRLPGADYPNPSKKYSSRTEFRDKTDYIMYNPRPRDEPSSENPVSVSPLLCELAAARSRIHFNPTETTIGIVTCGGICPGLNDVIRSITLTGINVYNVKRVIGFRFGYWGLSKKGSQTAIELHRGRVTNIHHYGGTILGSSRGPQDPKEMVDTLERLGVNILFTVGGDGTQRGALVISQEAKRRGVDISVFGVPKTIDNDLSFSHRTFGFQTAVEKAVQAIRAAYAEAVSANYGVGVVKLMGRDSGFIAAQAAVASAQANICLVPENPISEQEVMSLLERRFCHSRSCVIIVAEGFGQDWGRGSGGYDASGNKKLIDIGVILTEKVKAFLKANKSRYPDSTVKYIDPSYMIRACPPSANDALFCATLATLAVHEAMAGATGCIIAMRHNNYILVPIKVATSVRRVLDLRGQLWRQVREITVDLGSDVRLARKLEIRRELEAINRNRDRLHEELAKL
Chain of Thyrotropin receptor (Homo sapiens) (P16473 whole entry, looked up): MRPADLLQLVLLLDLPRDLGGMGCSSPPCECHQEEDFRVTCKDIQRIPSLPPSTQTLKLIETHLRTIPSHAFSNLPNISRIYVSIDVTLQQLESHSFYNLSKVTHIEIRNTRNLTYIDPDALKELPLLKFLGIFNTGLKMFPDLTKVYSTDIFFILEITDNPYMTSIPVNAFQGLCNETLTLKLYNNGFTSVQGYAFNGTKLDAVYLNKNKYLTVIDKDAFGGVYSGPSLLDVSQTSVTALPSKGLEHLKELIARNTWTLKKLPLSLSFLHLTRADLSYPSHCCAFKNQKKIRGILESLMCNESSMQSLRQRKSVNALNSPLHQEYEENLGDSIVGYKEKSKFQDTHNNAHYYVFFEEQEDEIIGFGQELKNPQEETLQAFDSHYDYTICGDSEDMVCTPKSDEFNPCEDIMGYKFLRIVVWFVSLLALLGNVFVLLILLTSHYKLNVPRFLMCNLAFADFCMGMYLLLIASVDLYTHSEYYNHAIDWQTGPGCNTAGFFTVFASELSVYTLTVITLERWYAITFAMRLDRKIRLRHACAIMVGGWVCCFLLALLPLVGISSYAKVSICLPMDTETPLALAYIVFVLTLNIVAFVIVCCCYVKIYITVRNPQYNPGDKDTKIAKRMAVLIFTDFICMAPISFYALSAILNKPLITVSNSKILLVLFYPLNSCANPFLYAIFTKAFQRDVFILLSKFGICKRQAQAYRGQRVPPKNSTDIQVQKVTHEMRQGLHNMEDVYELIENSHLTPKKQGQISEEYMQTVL
Chain of ATPase family AAA domain-containing protein 5 (Homo sapiens) (Q96QE3 whole entry, looked up, the tested form may be a part): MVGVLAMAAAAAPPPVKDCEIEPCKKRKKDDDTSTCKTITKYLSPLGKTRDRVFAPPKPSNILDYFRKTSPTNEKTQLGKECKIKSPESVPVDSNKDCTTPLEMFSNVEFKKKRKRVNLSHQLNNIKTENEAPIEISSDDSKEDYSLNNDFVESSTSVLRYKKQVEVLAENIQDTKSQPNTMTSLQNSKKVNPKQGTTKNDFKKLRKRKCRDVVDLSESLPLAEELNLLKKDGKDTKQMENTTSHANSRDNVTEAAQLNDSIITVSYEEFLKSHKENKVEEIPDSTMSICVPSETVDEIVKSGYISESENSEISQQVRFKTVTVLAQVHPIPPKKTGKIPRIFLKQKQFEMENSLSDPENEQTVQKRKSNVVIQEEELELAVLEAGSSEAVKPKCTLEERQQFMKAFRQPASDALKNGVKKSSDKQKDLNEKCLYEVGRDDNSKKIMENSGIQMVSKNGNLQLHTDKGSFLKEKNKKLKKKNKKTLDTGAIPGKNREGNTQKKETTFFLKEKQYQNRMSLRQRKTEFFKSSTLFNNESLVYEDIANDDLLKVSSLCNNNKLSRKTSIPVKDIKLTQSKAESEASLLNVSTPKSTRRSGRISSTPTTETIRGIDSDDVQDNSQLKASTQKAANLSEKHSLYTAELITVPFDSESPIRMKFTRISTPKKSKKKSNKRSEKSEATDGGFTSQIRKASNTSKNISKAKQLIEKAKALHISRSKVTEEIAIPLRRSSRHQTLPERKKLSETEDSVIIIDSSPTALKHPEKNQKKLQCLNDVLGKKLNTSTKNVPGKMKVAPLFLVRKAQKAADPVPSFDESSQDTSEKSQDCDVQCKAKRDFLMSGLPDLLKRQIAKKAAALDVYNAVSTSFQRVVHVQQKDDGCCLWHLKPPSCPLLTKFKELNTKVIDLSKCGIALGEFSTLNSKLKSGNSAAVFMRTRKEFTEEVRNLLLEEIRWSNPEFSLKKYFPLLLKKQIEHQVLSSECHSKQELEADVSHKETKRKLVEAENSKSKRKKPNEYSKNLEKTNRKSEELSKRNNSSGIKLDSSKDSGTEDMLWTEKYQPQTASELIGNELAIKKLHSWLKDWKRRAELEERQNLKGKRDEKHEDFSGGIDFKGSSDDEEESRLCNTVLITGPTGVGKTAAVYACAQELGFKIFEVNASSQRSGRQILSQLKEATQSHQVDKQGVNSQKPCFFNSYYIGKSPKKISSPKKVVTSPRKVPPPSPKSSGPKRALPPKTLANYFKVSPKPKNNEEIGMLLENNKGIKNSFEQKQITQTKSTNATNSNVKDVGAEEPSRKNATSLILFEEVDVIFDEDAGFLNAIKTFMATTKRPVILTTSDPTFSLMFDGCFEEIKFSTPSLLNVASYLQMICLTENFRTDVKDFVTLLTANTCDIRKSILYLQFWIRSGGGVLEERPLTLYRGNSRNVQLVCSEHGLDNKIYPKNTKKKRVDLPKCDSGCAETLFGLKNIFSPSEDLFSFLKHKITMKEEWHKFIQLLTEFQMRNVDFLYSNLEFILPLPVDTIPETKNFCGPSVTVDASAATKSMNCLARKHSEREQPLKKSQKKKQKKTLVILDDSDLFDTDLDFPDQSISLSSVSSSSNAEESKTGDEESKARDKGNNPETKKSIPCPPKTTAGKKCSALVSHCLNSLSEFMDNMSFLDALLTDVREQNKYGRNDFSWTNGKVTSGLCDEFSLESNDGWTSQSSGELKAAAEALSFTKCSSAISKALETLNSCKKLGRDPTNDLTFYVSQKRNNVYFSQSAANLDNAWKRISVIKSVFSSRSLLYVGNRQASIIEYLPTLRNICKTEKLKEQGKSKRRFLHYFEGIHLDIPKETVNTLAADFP
Chain of Transient receptor potential cation channel subfamily V member 1 (Homo sapiens) (Q8NER1 whole entry, looked up): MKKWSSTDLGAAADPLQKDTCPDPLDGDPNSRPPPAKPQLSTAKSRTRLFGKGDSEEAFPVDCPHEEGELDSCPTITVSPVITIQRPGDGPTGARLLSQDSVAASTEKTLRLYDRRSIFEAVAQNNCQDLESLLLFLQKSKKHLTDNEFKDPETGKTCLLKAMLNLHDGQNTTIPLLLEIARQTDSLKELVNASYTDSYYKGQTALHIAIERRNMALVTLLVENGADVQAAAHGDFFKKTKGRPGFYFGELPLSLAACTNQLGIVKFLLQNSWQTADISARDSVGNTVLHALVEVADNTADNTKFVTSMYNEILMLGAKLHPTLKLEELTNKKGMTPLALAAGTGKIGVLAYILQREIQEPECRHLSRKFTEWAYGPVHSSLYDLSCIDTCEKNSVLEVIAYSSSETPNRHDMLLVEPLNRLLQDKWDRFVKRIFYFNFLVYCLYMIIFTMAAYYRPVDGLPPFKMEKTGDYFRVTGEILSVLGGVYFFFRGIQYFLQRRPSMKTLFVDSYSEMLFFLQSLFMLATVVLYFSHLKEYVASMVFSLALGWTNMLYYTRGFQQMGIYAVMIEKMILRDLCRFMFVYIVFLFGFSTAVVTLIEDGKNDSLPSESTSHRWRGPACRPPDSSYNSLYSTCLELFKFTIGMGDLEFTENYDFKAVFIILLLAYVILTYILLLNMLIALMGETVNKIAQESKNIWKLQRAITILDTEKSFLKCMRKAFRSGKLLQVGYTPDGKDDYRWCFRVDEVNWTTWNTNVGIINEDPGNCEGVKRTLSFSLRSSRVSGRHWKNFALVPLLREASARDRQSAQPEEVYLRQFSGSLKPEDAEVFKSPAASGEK
Chain of M-phase phosphoprotein 8 (Homo sapiens) (Q99549 whole entry, looked up): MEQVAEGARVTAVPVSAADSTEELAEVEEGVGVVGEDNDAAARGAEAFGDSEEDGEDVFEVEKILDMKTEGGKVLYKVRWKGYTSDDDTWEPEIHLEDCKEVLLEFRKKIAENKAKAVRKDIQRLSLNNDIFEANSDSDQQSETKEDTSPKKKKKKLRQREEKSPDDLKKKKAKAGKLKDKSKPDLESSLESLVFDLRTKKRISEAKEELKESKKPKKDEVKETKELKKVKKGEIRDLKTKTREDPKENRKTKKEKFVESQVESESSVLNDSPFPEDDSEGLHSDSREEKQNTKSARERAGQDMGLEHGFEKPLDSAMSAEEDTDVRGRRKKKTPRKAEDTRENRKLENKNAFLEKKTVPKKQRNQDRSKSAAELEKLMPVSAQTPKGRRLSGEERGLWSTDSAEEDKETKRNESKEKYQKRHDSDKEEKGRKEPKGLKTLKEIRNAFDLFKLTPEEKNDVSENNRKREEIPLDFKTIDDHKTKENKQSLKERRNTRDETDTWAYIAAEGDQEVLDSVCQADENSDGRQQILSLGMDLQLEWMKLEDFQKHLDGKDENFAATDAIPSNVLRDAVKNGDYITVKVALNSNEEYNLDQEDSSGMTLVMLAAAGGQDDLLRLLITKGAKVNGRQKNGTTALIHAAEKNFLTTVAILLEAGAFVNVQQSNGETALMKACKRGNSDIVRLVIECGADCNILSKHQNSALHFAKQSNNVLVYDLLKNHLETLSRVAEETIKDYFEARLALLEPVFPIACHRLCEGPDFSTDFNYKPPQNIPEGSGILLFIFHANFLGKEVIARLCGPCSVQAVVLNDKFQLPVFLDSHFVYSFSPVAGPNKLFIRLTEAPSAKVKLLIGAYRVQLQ

Row | Compound | Potency [1] | Potency [2] | outcome [3] | Potency [4] | Potency [5] | Potency [6] | outcome [7] | outcome [8] | outcome [9] | Potency [10] | Potency [11] | Potency [12] | Potency [13] | activation [14] | Potency [15] | Potency [16] | Potency [17] | outcome [18]
1 | NC(N)=NC(N)=Nc1ccccc1 | inactive | inactive | inactive | inactive | inactive | inactive | inactive | inactive | inactive | inactive | inactive | inactive | inactive | 0.75% |  |  |  | 
2 | CN1CCc2cc(Cl)c(O)cc2[C@@H](c2ccccc2)C1 |  |  | inactive | inactive | inactive | inactive | inactive |  |  | inactive |  |  | inactive |  | inactive | inactive | inactive | 
3 | NCC(O)(CS(=O)(=O)O)c1ccc(Cl)cc1 (stereo not drawn) | inactive | inactive | inactive | inactive | inactive |  | inactive | inactive | inactive | inactive | inactive | inactive | inactive | 0.25% | inactive | inactive | inactive | 
4 | CC(C)[C@H](NC(=O)OCc1ccccc1)C(=O)N[C@H](C=O)Cc1ccccc1 (Cbz-Val-Phe-aldehyde) | 2.33 µM (active) | 2.94 µM (active) | inactive | inactive | inactive | inactive | inactive | inactive | inactive | 2.06 µM (active) | inactive | inactive | inactive |  | inactive |  | inactive | 
5 | CC(/C=C/c1cccc(Oc2ccc(F)cc2)c1)N(O)C(N)=O (stereo not drawn) | inactive | inactive | inactive | inactive | inactive | inactive | inactive | inactive |  | inactive | inactive |  |  | 1% | inactive | inactive | inactive | 
6 | Cn1cc(C(F)(F)F)nc1-c1ccc(OCC(O)CNCCOc2ccc(O)c(C(N)=O)c2)cc1 (stereo not drawn) |  |  | inactive | inactive | inactive | inactive | inactive | inactive |  | inactive | inactive | inactive |  | 1.5% |  | inactive | inactive | 
7 | COc1cc2c(CCNC(C)=O)c[nH]c2cc1O |  | inactive | inactive | inactive | inactive | inactive | inactive | inactive | inactive | inactive | inactive | inactive |  | 0.875% | inactive | inactive | inactive | 
8 | CC(C)NC[C@H](O)COc1ccc(CC(N)=O)cc1 | inactive | inactive | inactive |  |  | inactive | inactive | inactive | inactive | inactive | inactive | inactive | inactive | 0.25% and -0.125% | inactive | inactive | inactive | inactive
9 | COc1cc(CNC(=O)CCCCCCC(C)C)ccc1O |  | inactive | inactive | inactive | inactive | inactive | inactive |  | inactive | inactive |  | inactive | inactive | -5.38% | inactive |  | inactive | 
10 | CC(C)NC[C@H](O)COc1cccc2ccccc12 |  |  | inactive |  | inactive | inactive |  |  |  | inactive | inactive |  | inactive |  | inactive | inactive |  | 
11 | CC(C)NCC(O)COc1ccc(CC(N)=O)cc1 (stereo not drawn) |  | inactive | inactive |  |  | inactive | inactive | inactive |  | inactive | inactive | inactive | inactive | 0.875% |  | inactive | inactive | 
12 | CC(C)(C)NCC(O)COc1cccc2[nH]c(=O)[nH]c12 (stereo not drawn) | inactive | inactive | inactive | inactive | inactive | inactive | inactive | inactive |  | inactive |  |  |  | 1.12% | inactive | inactive | inactive | 
13 | O=C(O)C1=CCNCC1 | inactive | inactive | inactive | inactive | inactive | inactive | inactive | inactive |  |  | inactive |  | inactive | 1.25% |  | inactive | inactive | 
14 | OC1(c2ccc(Cl)cc2)CCN(Cc2c[nH]c3ccccc23)CC1 |  |  | inactive | inactive |  |  | inactive |  | inactive |  |  | inactive | inactive | 7.75% |  | inactive |  | 
15 | Cc1cc(Cn2cnc3c2C[C@@H](C(=O)O)N(C(=O)C(c2ccccc2)c2ccccc2)C3)ccc1N |  |  | inactive | inactive | inactive |  | inactive |  |  | inactive | inactive |  | inactive |  | inactive | inactive | inactive | 
16 | NCCCNCCCCNCCCN | inactive | inactive | inactive | inactive |  | inactive | inactive | inactive | inactive | inactive | inactive | inactive | inactive | 0.688% |  | inactive |  | 
